Only a selection was taken, and hits are over-represented in it overall.
NOMO-1 viab = STK33 inhibitor candidate reducing NOMO-1 cell viability. inhibition, % (no concentration beside the values). 37,000 tested, 7.5% active. NOMO-1 AML viability, CellTiter-Glo luminescence, 72 h; in the data active means inhibition above about 80%; inconclusive means no clear call, values can overlap the other calls
PD-1 reverse act = activators reversing PD-1 mediated T-cell inhibition; 29,000 tested, under 10 active; AID 2316; activation, % (concentration not given with the values); primary human CD4 T cells, PD-L1 beads, CellTiter-Glo 96 h; call rule not given here;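 further: 0% = median vehicle wells and 100% = positive control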
U2OS ROS induce = raises reactive oxygen species in U2OS cancer cells | 46,000 tested, 2% active | ROS induction (% of piperlongumine), % at 10 µM | U2OS ROS induction, H2DCF-DA fluorescence; in the data active means ROS induction above about 79%, passing the limit was not always enough; inconclusive means no clear call, values can overlap the other calls;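 further: 0% = DMSO vehicle median and 100% = reference compound median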
* = called active by the depositor; ! = a repeat was not active.

`CCOC(=O)c1c(NC(=O)C(C)Oc2ccccc2C)sc2c1CCCC2` (centres undefined) gave NOMO-1 viab 7.4.
For N#Cc1c(C(F)(F)F)cc(-c2cccs2)nc1SCC(=O)Nc1c(F)cccc1F the results were NOMO-1 viab 16.4, PD-1 reverse act 1.5 and U2OS ROS induce 1.7.
`COc1ccc(C(=O)NCCn2cc(SC(C)c3ccccc3)c3ccccc32)cc1` (centres undefined) gave NOMO-1 viab 128.8*, PD-1 reverse act -1.1 and U2OS ROS induce 10.3.
For COc1ccc(S(=O)(=O)Nc2ccc3c(c2)C(=O)N([C@H](C)CO)C[C@@H](C)[C@@H](CN(C)Cc2ccc(C(=O)Nc4ccccc4N)cc2)O3)cc1 the results were NOMO-1 viab 108.4*, PD-1 reverse act 0.2 and U2OS ROS induce 19.1.
For C[C@@H]1CCCCO[C@H](CN(C)Cc2ccccc2)[C@@H](C)CN([C@H](C)CO)C(=O)c2cc(NS(=O)(=O)c3cccs3)ccc2O1 the results were NOMO-1 viab 28.0, PD-1 reverse act 0.3 and U2OS ROS induce 5.3.
CCOC(=O)c1ccccc1NC(=O)C(C)Oc1cc(C)c(Cl)c(C)c1 (centres undefined) was read as NOMO-1 viab 35.4.
`Cc1ccc(OCC(=O)O)c(C)c1` gave NOMO-1 viab -9.7, PD-1 reverse act 0.1 and U2OS ROS induce 11.5.
Screening O=C(CCCC(=O)Nc1ccc(F)cc1)Nc1ccc(F)cc1 returned U2OS ROS induce 31.7.
CC1=CC(=O)C2=C(C)CC[C@@H]3[C@H](OC(=O)[C@H]3C)[C@@H]12 was read as NOMO-1 viab 11.9 and U2OS ROS induce 2.9.
For Cc1nc2cc(NC(=O)NCc3ccco3)ccc2n1C the results were NOMO-1 viab -2.9, PD-1 reverse act 1.5 and U2OS ROS induce 100.2*.
For O=C(CC(CC(=O)c1ccccc1)c1cccc2ccccc12)c1ccccc1 the results were U2OS ROS induce 16.5.
`C[C@@H]1CN([C@H](C)CO)C(=O)Cc2cc(NC(=O)Nc3ccccc3)ccc2O[C@H]1CN(C)S(=O)(=O)c1ccccc1` gave NOMO-1 viab -16.3, PD-1 reverse act -1.1 and U2OS ROS induce 10.0.
For COc1ccc(S(=O)(=O)Nc2ccc3c(c2)CC(=O)N([C@@H](C)CO)C[C@H](C)[C@H](CN(C)Cc2ccc(C(=O)Nc4ccccc4N)cc2)O3)cc1 the results were NOMO-1 viab 140.4*, PD-1 reverse act -0.7 and U2OS ROS induce -1.2.
`Cc1ccc(-c2ccc(OCC(=O)NC3CCCC3)cc2)cc1` gave U2OS ROS induce 1.8.
Cc1nc2ccc(-c3nc4ccc(NC(=O)c5cccs5)cc4[nH]3)cc2[nH]1 was read as U2OS ROS induce -10.6.
For O=C(CCc1ccccc1)Nc1ccc(C(=O)OC2CCCCC2)cc1 the results were U2OS ROS induce -6.0.
`N#CC(C#N)=C(NC12CC3CC(CC(C3)C1)C2)C(F)(F)F` gave U2OS ROS induce -15.9.
For O=C(NC(=S)N(Cc1cccnc1)Cc1ccccc1Cl)c1ccccc1 the results were NOMO-1 viab 37.9, PD-1 reverse act -3.1 and U2OS ROS induce 3.9.
Screening O=S(=O)(NCCCn1ccnc1)c1ccc2ccccc2c1 returned U2OS ROS induce -2.3.
Cc1noc(C)c1NC(=O)Nc1cccc2c1O[C@@H](CN(C)S(=O)(=O)c1ccccc1)[C@H](C)CN([C@@H](C)CO)C2=O was read as NOMO-1 viab -7.4, PD-1 reverse act 1.0 and U2OS ROS induce -1.6.
Screening COc1ccc(Cl)cc1NC(=O)CSc1nc2nccnc2c(=O)n1CC1CCCO1 (centres undefined) returned U2OS ROS induce 9.8.
For COC(=O)C(CC(C)C)NS(=O)(=O)c1ccc(-c2nnc(SC)n2C)s1 (centres undefined) the results were NOMO-1 viab 119.2*, PD-1 reverse act 0.4 and U2OS ROS induce 0.8.
C[C@@H]1CCCCO[C@@H](CN(C)Cc2ccc(C(F)(F)F)cc2)[C@@H](C)CN([C@H](C)CO)C(=O)c2cc(NS(=O)(=O)c3cccs3)ccc2O1 was read as NOMO-1 viab 110.3*, PD-1 reverse act -12.6 and U2OS ROS induce 17.7.
Screening Cc1ccc(S(=O)(=O)Nc2ccc3c(c2)C(=O)N([C@H](C)CO)C[C@H](C)[C@@H](CN(C)Cc2ccc(C(=O)Nc4ccccc4N)cc2)O3)cc1 returned NOMO-1 viab 27.0, PD-1 reverse act -1.4 and U2OS ROS induce 12.6.
`COC(=O)c1ccccc1NC(=O)c1ccc(NC(=O)C(C)Oc2ccccc2)cc1` (centres undefined) gave NOMO-1 viab 0.5, PD-1 reverse act 1.8 and U2OS ROS induce 15.7.
For Fc1ccc(C(c2ccc(F)cc2)N2CCN(C/C=C/c3ccccc3)CC2)cc1 the results were NOMO-1 viab 115.7*!, PD-1 reverse act -9.0 and U2OS ROS induce 3.8.
For CC(=O)Oc1ccccc1OCc1nn(C)c2ccccc12 the results were U2OS ROS induce -4.0.
Screening O=c1c2ccccc2nc(SCc2cccc3nsnc23)n1-c1ccccc1 returned NOMO-1 viab 53.0, PD-1 reverse act -1.9 and U2OS ROS induce 4.7.
For Cc1cc(C)c2c(c1)/C(=c1/sc3n(c1=O)CN(c1cccc(Br)c1)CN=3)C(=O)N2 the results were U2OS ROS induce -2.7.
Cc1ccccc1OCC(=O)NC(C)(C)C was read as U2OS ROS induce -8.1.
For O=c1[nH]cnc2c1cnn2-c1ccccc1 the results were U2OS ROS induce -3.8.
CC(C)N(Cc1ccccc1)C(=O)Nc1ccc(C(F)(F)F)cc1 was read as U2OS ROS induce -3.6.
Screening COc1ccc(-c2cnnn2-c2ccc(NC(=O)c3ccccc3C(F)(F)F)cc2)cc1OC returned U2OS ROS induce 34.8.
`Cc1cc(Br)c2c(c1)C(O)(CC(=O)c1ccco1)C(=O)N2C` (centres undefined) gave NOMO-1 viab 121.9*, PD-1 reverse act -5.1 and U2OS ROS induce 4.5.
For C[C@H](CO)N1C[C@H](C)[C@H](CN(C)S(C)(=O)=O)Oc2ccc(NC(=O)Nc3ccc(C(F)(F)F)cc3)cc2CC1=O the results were NOMO-1 viab 98.5*, PD-1 reverse act -1.2 and U2OS ROS induce 4.9.
`CCOc1cc(/C=C2\Sc3ccccc3C2=O)cc(I)c1O` gave U2OS ROS induce 95.8*.
For C[C@H]1CN([C@@H](C)CO)C(=O)c2cc(NC(=O)Cc3cn(C)c4ccccc34)ccc2O[C@@H]1CN(C)Cc1ccc(Oc2ccccc2)cc1 the results were NOMO-1 viab 94.5* and U2OS ROS induce 134.2*.
Cc1cccc(NC(=O)c2ccc(OC(C)C(=O)Nc3ccc(Br)cc3)cc2)c1C (centres undefined) was read as NOMO-1 viab 114.7*, PD-1 reverse act -0.5 and U2OS ROS induce 4.1.
`C[C@@H]1CN([C@@H](C)CO)C(=O)Cc2cc(NC(=O)Nc3ccc(C(F)(F)F)cc3)ccc2O[C@@H]1CN(C)C(=O)Nc1ccc(C(F)(F)F)cc1` gave NOMO-1 viab 114.4*, PD-1 reverse act -2.7 and U2OS ROS induce -5.0.
Screening O=C(Oc1c(CN2CCOCC2)cc(Cl)c2cccnc12)c1ccccc1Cl returned U2OS ROS induce -3.4.
For C[C@@H]1CN([C@@H](C)CO)C(=O)c2cc(NC(=O)Nc3ccc(C(F)(F)F)cc3)ccc2O[C@@H]1CN(C)Cc1ccccc1 the results were NOMO-1 viab 119.5*, PD-1 reverse act -1.9 and U2OS ROS induce 16.7.
COc1ccccc1CCNC(=O)c1cc(-c2ccncc2)nc2c(C)c(Cl)ccc12 was read as NOMO-1 viab 47.0.

From PubChem BioAssay
